# According to PubChem BioAssay (NCATS):
# Records with an inconclusive call do not appear. Active and inactive are the calls of the source. Calls follow the shape of the dose curve; as a rule, active = well fitted inhibition curve with a large enough effect in the signal ratio, with a control signal flat (not every such curve was filed as active); inconclusive = small, poorly fitted or top-dose-only effect, or effect the other way, or a change in a side signal; inactive = no such curve, though single readings can be large or run the other way; the % refers to the signal ratio.
# Target: Peroxisome proliferator-activated receptor delta (Homo sapiens) (UniProt Q03181)
# Sequence (Q03181 whole entry, looked up): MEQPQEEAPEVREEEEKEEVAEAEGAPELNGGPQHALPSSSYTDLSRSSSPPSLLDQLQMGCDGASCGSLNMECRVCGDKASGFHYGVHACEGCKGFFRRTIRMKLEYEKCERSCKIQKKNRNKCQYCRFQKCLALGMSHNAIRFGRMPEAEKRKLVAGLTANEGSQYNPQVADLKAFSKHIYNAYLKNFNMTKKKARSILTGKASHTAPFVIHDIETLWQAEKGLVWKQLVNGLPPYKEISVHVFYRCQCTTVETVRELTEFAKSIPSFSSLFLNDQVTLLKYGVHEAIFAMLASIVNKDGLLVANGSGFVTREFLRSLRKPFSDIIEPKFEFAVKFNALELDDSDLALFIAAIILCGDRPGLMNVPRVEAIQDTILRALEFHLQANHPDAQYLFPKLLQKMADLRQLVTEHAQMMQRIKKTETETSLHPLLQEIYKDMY
# Assay: qHTS assay for small molecule antagonists of peroxisome proliferator-activated receptor delta signaling (AID 588535)
# Conditions: HEK293T PPARd-UAS-bla, beta-lactamase FRET ratio, 18 h; series mostly up to 76.7 µM
# Source text: NIH Chemical Genomics Center [NCGC] U.S. Environmental Protection Agency [EPA] National Institutes of Environmental Health Sciences [NIEHS] National Toxicology Program [NTP] NCGC Assay Overview The Peroxisome proliferator-activated receptors (PPARs) are lipid-activated transcription factors of the nuclear receptor superfamily with three distinct subtypes namely PPAR alpha, PPAR delta (also called PPAR beta) and PPAR gamma. All these subtypes heterodimerizes with Retinoid X receptor (RXR) and have different physiological functions. […] This role of PPAR delta implicates the potential use of its ligands in the treatment of metabolic disorders.
# NCGC Assay Protocol Summary Using a beta-lactamase reporter-gene under control Peroxisome Proliferator-Activated Receptor delta (PPAR-delta) response element, a cell-based assay [GeneBLAzer (PPAR-delta-UAS-bla assay developed by Invitrogen] was used to measure PPAR-delta ligands signaling. GeneBLAzer PPAR-delta-UAS-bla HEK293T cells were used with assay medium containing 2% charcoal/dextran FBS. The assay was performed in clear bottom black Greiner 1536-well plates. Library compounds were measured for their ability to inhibit the reporter gene activity. Compounds were screened in a titration series in 1536-well format. The fluorescence intensity (405 nm excitation, 460/530 nm emission) was measured using an EnVision plate reader. […] Concentration-response titration points for each compound were fitted to the Hill equation yielding concentrations of half-maximal inhibition (IC50) and maximal response (efficacy) values. qHTS protocol for PPAR-delta beta-lactamase assay in antagonist mode [Step] [Parameter] [Value] [Description] 1. Reagent; 5 uL; 4000 cells/well 2. Incubation; 37 C for 5 hrs 3. Compounds; 23 nL; 0.59 nM to 92 uM 4. […] Incubation; 37 C for 18 hrs 7. Detection reagent; 1 uL of CCF4-dye 8. Incubation; RT for 2 hrs 9. Detection; Fluorescence; Envision plate reader
row,SMILES,outcome
1,Oc1ccccc1-c1ccccc1,inactive
2,CNCC(O)c1ccc(O)cc1 (stereo unspecified),inactive
3,Oc1cc(Cl)ccc1Oc1ccc(Cl)cc1Cl,inactive
4,Nc1ccncc1,inactive
5,CC(C)(C)CC(C)(C)c1ccc(O)cc1,inactive
6,c1ccc2c(c1)Nc1ccccc1S2,inactive
7,CCn1cc(C(=O)O)c(=O)c2ccc(C)nc21,inactive
8,Oc1cccc2cccnc12,inactive
9,CCOP(=S)(OCC)Oc1cc(C)nc(C(C)C)n1,inactive
10,OCCOc1ccccc1,inactive
11,Oc1ccc(Cl)cc1Cc1ccccc1,inactive
